Our source for the inhibition values is PubChem BioAssay AID588405 (Sanford-Burnham Center for Chemical Genomics, 2011).

Among all 360,000 compounds or so, about 6,200 (1.7%) were called active. What follows is part of a selection rich in actives, with near analogues and random picks from the rest. A number with no mark means an inactive call.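 The calls were made as follows: active = inhibition of at least 50% at 20 µM; inactive = the rest.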

The nature of the assay: Peg3 promoter-driven luciferase inhibitors, primary screen, cell-based, HeLa, luciferase luminescence (AID 588405). Conditions: HeLa PEG-Prom luciferase reporter, overnight, at 20 µM, stronger effect = higher value. Background: In a reporter assay the amount or activity of a reporter protein is the signal.
A word on the inhibition: it is the relative decrease from the control value, in per cent. In the case of `CCc1nc2ccc(C(=O)NC3CCN(Cc4ccccc4)CC3)cn2c1N(CC)CCOC`, the inhibition is 4.85%.
The same measure for `Clc1cccc(Cc2c(-c3cccc(Cl)c3)nc3ccc(Cl)cn23)c1`: -112%.
Under `CNC(=O)c1[nH]cnc1C(=O)N[C@@H](CC(C)C)C(=O)OCc1ccccc1` stands 4.89%; under `N#Cc1cccc(CN2CCC(=O)N([C@H](CO)c3ccccc3)CC2)c1`, -12.2%; under `CC(C)OC(=O)c1ccc(NCc2cc(O)ccc2O)cc1Cl`, 64% (active).
Under `O=C(N/N=C\c1ccc(Br)cc1)c1ccc(Cn2cccn2)o1` stands -62.6%; under `CC(C)(C)c1nnc2sc(SCC(O)=C(C#N)c3nc4ccccc4[nH]3)nn2c1=O`, 20.3%; under `Cc1cc2oc(=O)cc(CN3CCN(S(=O)(=O)c4cccs4)CC3)c2cc1C(C)C`, 51.9% (active).
As for `CC(=O)c1cccc(-c2cnc3c(NC=O)cc(-c4cccc(C(=O)N(C)C)c4)cn23)c1`, the inhibition is 33.8%.
The same measure for `Cc1cccc2cc(CN(Cc3cccs3)C(=S)NCc3ccco3)c(=O)[nH]c12`: 4.8%.
Under `O=C(OC12CC3CC(CC(C3)C1)C2)c1ccc(NCc2cc(O)ccc2O)cc1` stands 82.7% (active).
Under `Cc1cnc(C(=O)OCC(=O)Nc2ccc(Cl)cc2Cl)cn1` stands -12%.
As to `CCc1nc2ccc(C(=O)Nc3cccc(OC)c3)cn2c1N(CCC(C)C)CCN(C)C`, the inhibition was -15.1%.
For `Cc1ccccc1S(=O)(=O)N1[C@@H](c2cccc(Cl)c2)C(C(=O)OC(C)(C)C)=CC[C@H]1c1ccc(Cl)cc1`, the inhibition is 0.82%.
The same measure for `COc1cccc(-c2cc(NC(C)=O)c3ncc(-c4cccc(C(C)=O)c4)n3c2)c1`: -9.41%; for `CCS(=O)(=O)N1CCC(N2CCN(c3ccccc3)CC2)CC1`: 52% (active); for `COc1ccc(Cl)cc1N(CC(=O)N/N=C/c1ccc(OCC(N)=O)cc1)S(C)(=O)=O`: -7.79%.
Under `CCOC(=O)Nc1ccc2c(c1)N(C(=O)CN1CCN3CCCC3C1)c1ccccc1CC2` (centres undefined) stands 0.5%; under `COc1ccc(OC)c(C(O)c2ncc(-c3cccc(C(F)(F)F)c3)[nH]2)c1` (centres undefined), 1.51%.
Consider `CCc1ccc(C2N3CC4([N+](=O)[O-])CN2CC([N+](=O)[O-])(C3)C4(C)C)cc1` (centres undefined), for which the inhibition is 27.3%.
For the molecule `Brc1ccc2nc(-c3ccccc3)c(Cc3ccccc3)n2c1`, the inhibition was -51%.
The same measure for `Clc1ccc(-c2cc(-c3ccccn3)on2)c(Cl)c1`: -90.8%.
The same measure for `COc1cc(/C=N/NC(=O)c2cc(-c3ccccc3C)nc3ccccc23)cc(OC)c1O`: 10.1%; for `Cc1ccc(C(=O)N/C(=C\c2ccc(F)cc2)C(=O)NCCN2CCOCC2)cc1`: -0.33%.
The same measure for `CCOc1ccc2nc(NC(=O)c3cc([N+](=O)[O-])ccc3N3CCOCC3)sc2c1`: 61.8% (active); for `CC(C)Oc1ccc(CN2CCC2(C)C(=O)NCc2ccc(C(F)(F)F)cc2)cc1` (centres undefined): 14.4%; for `COc1ccc2c3c1O[C@H]1C[C@@H](O)C=C[C@@]31CCN(C)C2`: -14.7%.
Take `O=C(c1ccccc1)N1CCN(c2cc(-c3ccccc3)nc3cc(-c4cccc(Cl)c4)nn23)CC1`: the inhibition was 16.8%.
Take `Cc1ccccc1Cn1c(C)c(C(=O)NCc2cccc(C(F)(F)F)c2)sc1=O`: the inhibition is -0.27%.
Take `Cc1cccc(-n2ncc(Cl)c(Cl)c2=O)c1`: the inhibition is 109% (active).
On to `C#Cc1ccc(NC(=O)C2(C)CCN2C(=O)Cc2ccc(-c3ccccc3)cc2)cc1` (centres undefined), for which the inhibition is 20.8%.
Under `O=C1Oc2ccccc2C(=O)/C1=C/c1ccccc1O` stands 69.8% (active); under `C=CC(=O)Nc1ccc(Nc2ccnc(Nc3ccc(N4CCN(C)CC4)cc3)n2)cc1`, 20.3%.
Regarding `CC(C)(C)CC(=O)Nc1nc(C(N)Cc2ccc(C(F)(F)F)cc2)cs1` (centres undefined), the inhibition is 102% (active).
The same measure for `CCOC(=O)C1=C(CN2CCc3ccccc32)NC(=O)NC1c1cc(C)ccc1C` (centres undefined): 34.6%.
Under `CC(C)OCCCNC(=O)CN1C(=O)/C(=C/c2ccccc2F)Oc2ccccc21` stands 4.52%; under `CCCCCCCCCCOC(=O)Cn1c(COc2ccc(C)cc2)[n+](C)c2ccccc21`, 116% (active); under `COCCNc1ncnc2c1ncn2[C@H]1CN(CCN2CCOCC2)C[C@@H](CO)O1`, 0.57%.
Under `O=C(Nc1ccc(Cl)cc1)C1Cc2c(-c3ccc4c(c3)OCO4)ccnc2O1` (centres undefined) stands 29%; under `COc1ccc2cc(C(=O)NCC3CCCO3)[nH]c2c1` (centres undefined), -95.8%.
With `O=C(O)c1ccccc1-c1cccc2nncn12`, the inhibition was -2.07%.
Under `CC(=O)Nc1cccc(-c2cc3nc(NCc4cccnc4)n(C)c(=O)c3s2)c1` stands -27.3%.
The same measure for `CC1(C(=O)NS(=O)(=O)c2cccc(F)c2)CCN1C(=O)c1cccc2ccccc12` (centres undefined): -0.5%; for `COc1ccc(Cl)cc1C=CC=NNC(=O)c1ccncc1`: 97% (active).
Turning to `CCOC(=O)C(C(=O)OCC)C(C#N)c1ccccc1` (centres undefined), the inhibition was 1.45%.
Under `COc1cc(OC)nc(N/N=C(\c2ccccc2)c2ccncc2)n1` stands -16.6%; under `O=C(Nc1cccc2ccccc12)NC1CC1`, 6.64%.
Under `CCCC[C@@H]1CN=C(N)N1CCc1cccc(F)c1` stands 2.77%; under `COc1ccc(CCNC(=O)CN(c2ccccc2)S(C)(=O)=O)cc1OC`, 18.5%; under `O=C(Cc1csc(Nc2nc(=S)[nH]c3ccccc23)n1)NCCCN1CCN(c2cccc(Cl)c2)CC1`, 53.1% (active).
The same measure for `Cn1c(CCC(=O)Nc2ccccc2F)nnc1SCC(=O)Nc1ccccc1Cl`: 3.9%; for `CC(C)(C)c1ccc(C(=O)NCC(=O)OCN2C(=O)c3ccccc3C2=O)cc1`: -11.7%.
On to `Cc1ccc(-c2cn3cc(C)ccc3n2)cc1`, for which the inhibition was 88.8% (active).
The same measure for `CCCOc1ccc(/C=N/NC(=O)C2CC2)c(OCCC)c1`: -4.16%.
Under `CCOC(=O)N1CCN(C(=O)Cn2cnc3ccccc3c2=O)CC1` stands -3.74%.
With `CC(Oc1ccc(Br)cc1)C(=O)NC1CCCCCC1` (centres undefined), the inhibition was -67%.
The same measure for `CCOc1ccc2nc(/N=C/c3nc(-c4ccccc4)oc3O)sc2c1`: -127%; for `COc1ccc(-c2nn(-c3ccccc3)cc2/C=C2/SC(=S)N(CCCC(=O)O)C2=O)c(C)c1`: 60.7% (active).
Take `COc1ccccc1NC(=O)CC(NCCN(C)C)C(=O)O` (centres undefined): the inhibition is 6.79%.
As to `Cc1ccc(NC(=O)[C@H](Cc2ccccc2)NC(=O)CC[C@H]2O[C@@H](n3ccc(=O)[nH]c3=O)[C@H](O)[C@@H]2O)cc1C`, the inhibition is 4.14%.
Turning to `O=C(Nc1cccc(F)c1)NC1CCCCCCC1`, the inhibition was -273%.
The same measure for `CN(CCO)Cc1csc2ccc(Br)cc12`: 13.7%; for `Cc1cc(N/C=C\C(=O)c2ccc(Cl)c(Cl)c2)no1`: -233%; for `COc1cccc(-c2cnc3c(NC(C)=O)cc(-c4cc(F)ccc4OC)cn23)c1`: 23.8%.
Regarding `CCCc1nc2c3ccccc3ccn2c1Cc1ccccc1C(F)(F)F`, the inhibition was -16%.
Under `CCOC(=O)c1c(NC(=O)c2ccc(S(=O)(=O)N(C)CC3CCCO3)cc2)sc2c1CC(C)(C)NC2(C)C` (centres undefined) stands 85.8% (active).
Consider `CC1(Oc2cccc(F)c2)CCN(Cc2ccccc2OC(F)F)C1` (centres undefined), for which the inhibition is 2.93%.
In the case of `CC(C)c1ccc(CC(=O)N2CCC2(C)C(=O)NS(=O)(=O)c2ccc(C(C)(C)C)cc2)cc1` (centres undefined), the inhibition is 11.3%.
Under `O=C(Cc1ccc([N+](=O)[O-])cc1)Nc1ccc(C(=O)N2CCOCC2)cc1` stands -2.85%.
Under `c1ccc2c(c1)C(=NC1CCCCC1)NC2=NC1CCCCC1` stands 101% (active).
Under `c1ccc2c(CCN3CCNC[C@H]3Cc3cccc4ccccc34)cccc2c1` stands -8.29%; under `CC1C(=O)N(Cc2ccccc2)c2ccccc2N1C(=O)c1ccccc1` (centres undefined), 21.3%.
Regarding `O=C(NCCN1CCOCC1)c1ccc2c(c1)N(Cc1cccc(Cl)c1)C(=O)c1ccccc1S2(=O)=O`, the inhibition is 23.8%.
The same measure for `CC1(c2ccccc2)NC(=O)N(CC(=O)Nc2cc(Cl)ccc2N2CCOCC2)C1=O` (centres undefined): 2.35%; for `O=S(=O)(c1ccccc1)N1CCC(c2ccccc2)CC1`: 6.2%; for `Cc1c(NC(=O)CSc2cccc3cccnc23)c(=O)n(-c2ccccc2)n1C`: 23.3%.
Under `CCOc1cc(N2CCOCC2)c(OCC)cc1NC(=O)COC(=O)[C@H](Cc1c[nH]c2ccccc12)NC(C)=O` stands 22.9%; under `COc1ccc(-c2ccc(C(=O)NCCN3CCOCC3)c3occc23)c(C)c1`, -2.5%; under `COc1ccc(NC(=O)c2cc(-c3cc(OC)c(OC)c(OC)c3)nc3ccccc23)c(OC)c1`, 50.8% (active).
The same measure for `CC(NC(=S)Nc1ccccc1)C(c1cccs1)N1CCOCC1` (centres undefined): 14.7%; for `O=[N+]([O-])c1ccc(CN2CC(N3CCC(c4ccccc4)CC3)CS2(=O)=O)cc1` (centres undefined): 10%; for `Cc1ccc(-c2nc3ccc(Cl)cn3c2Cc2ccccc2)cc1`: -130%.
As for `Cc1cccc(-c2cnc(C(O)c3ccc4ccccc4c3)[nH]2)c1` (centres undefined), the inhibition is 5.95%.
Regarding `COc1ccc(NC(=O)C(Br)C(C)C)cc1` (centres undefined), the inhibition is -6.38%.
The same measure for `O=C(CSc1cccc2cccnc12)N/N=C/c1cccnc1`: 74.3% (active).
The same measure for `O=C(CCl)Nc1cccc(CP(=O)(c2ccccc2)c2ccccc2)c1`: 22.4%; for `Cc1noc(C)c1C(=O)NCC1COc2ccccc2O1` (centres undefined): 15.8%.
For the molecule `CCCCc1nc2ccc(F)cc2cc1C`, the inhibition was 6.65%.
The same measure for `CCC(=O)c1ccc(OCC(=O)Nc2ccc(N3CCCCC3)cc2)cc1`: -13.9%.
